This is a sample that favours compounds with a hit; in the whole collection about 2.8% have one here.
RGS4 inhibitor: inhibitors of human regulator of G protein signaling 4; 390,000 tested, 0.039% active; Transcreener GDP fluorescence polarization, RGS4-accelerated GTP hydrolysis; AID 504845; Potency, µM (series often up to 114 µM), most hits filed as inhibitors; active = well fitted inhibition curve with a large enough effect; inconclusive = small, poorly fitted or top-dose-only effect; inactive = no such curve, though single readings can be large or run the other way; also: nearly all actives have a fitted effect of over 75% in size
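MLSMR compounds (23 nl, pin-transferred) preincubated 10 min at room temperature with a 500nM (2x) first reagent, then RGS4 at 900nM (2x) plus Transcreener GDP mix added; fluorescence polarization (620/688 nm) read before and after 90 min at 30 °C.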
D3 antag: blocks the human D3 dopamine receptor | D3R cells, DiscoveRx beta-arrestin luminescence, antagonist mode; active compounds read low | max response, negative = inhibition, % | P35462 | 360,000 tested, 2.5% active; in the data active = max response below about -50%; inconclusive = no clear call, values can overlap the other calls
Target sequence (P35462 whole entry, looked up): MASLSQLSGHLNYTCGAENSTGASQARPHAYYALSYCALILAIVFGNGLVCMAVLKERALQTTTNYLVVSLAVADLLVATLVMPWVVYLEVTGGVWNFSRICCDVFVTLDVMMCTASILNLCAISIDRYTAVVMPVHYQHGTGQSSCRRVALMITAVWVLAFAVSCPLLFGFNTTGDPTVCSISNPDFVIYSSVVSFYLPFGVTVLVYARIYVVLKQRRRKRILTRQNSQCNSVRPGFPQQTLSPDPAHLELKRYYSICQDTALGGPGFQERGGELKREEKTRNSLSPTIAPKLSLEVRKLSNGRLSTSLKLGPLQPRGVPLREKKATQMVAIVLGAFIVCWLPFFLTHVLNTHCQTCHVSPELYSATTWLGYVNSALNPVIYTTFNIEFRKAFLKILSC
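Cells plated overnight at 1500 cells/well, then exposed to library compounds with dopamine controls for 90 minutes at 37 degrees C. DiscoveRx reagent added for 30–60 minutes at room temperature; luminescence read, quantitative HTS format.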
LDHA inh: inhibitors of human lactate dehydrogenase A; P00338; purified LDHA, NADH/diaphorase-resazurin fluorescence; active compounds read low; activity change, % (values are at about 110 or 230 µM); 480,000 tested, 0.15% active; AID 1347041; in the data active = activity change below about -30%; inconclusive = mostly about -25% to -30%
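LDH5 2 nM; NADH 0.06 mM, pyruvate 0.2 mM; 200 mM Tris pH 7.4, EDTA, Tween-20; 5 min RT. Detection: diaphorase 0.133 mg/mL + resazurin 37 µM, fluorescence ex540/em590 at 0 and 20 min; normalized to enzyme-free and DMSO wells.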
D3 ag: agonists of human D3 dopamine receptor; P35462; D3R DiscoveRx beta-arrestin cells, luminescence, 90 min; max activation, %; 410,000 tested, 0.58% active; in the data active = max activation above about 30%
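Agonist-mode cell screen: cells plated at 1500/well and incubated overnight at 37 °C, then exposed to library compounds for 90 min at 37 °C. Detection reagent was added for 30–60 min at room temperature, and luminescence was read.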
Akt phos inh: Akt phosphorylation inhibition; Neuro2A IGF-stimulated pAkt S473 HTRF, 20 min; active compounds read low; activity change, % for hits at 50 µM; 360,000 tested, 0.32% active; AID 651550; in the data active = activity change below about -80%; inconclusive = mostly about -51% to -80%
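Single-point screen (50 µM final compound) in Neuro2A cells stimulated 20 min with 6 nM IGF at 37 deg C. After lysis, Ser473-phosphorylated Akt read by HTRF (ex 330 nm, em 615/665 nm) as the 665/615 ratio.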
PI4K2A block: blocks human PI4K2A kinase activity; 420,000 tested, 0.13% active; purified PI4K2A, ADP-Glo luminescence, 1 h; active compounds read low; activity change, negative = inhibition, % at 76.9 µM; Q9BTU6; in the data active = activity change below about -50%; inconclusive = mostly about -30% to -49%
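Compounds are screened against recombinant PI4K2A using PI as substrate and ATP, the latter dispensed at 300 microM. Reactions run one hour at ambient temperature before ADP-Glo detection; full inhibition defined by wells lacking enzyme.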
Numbers stand for hits; - = inactive; ? = inconclusive; . = not tested or not shown; [ ] = dose if it differs, or a comment.

SMILES | RGS4 inhibitor | D3 antag | LDHA inh | D3 ag | Akt phos inh | PI4K2A block
c1ccc(-c2ccccc2OCCN2CCCC2)cc1 | - | -63 | - | - | - | -
CC1CCCN(CCOCCSc2ccccc2)C1 (centres undefined) | - | -73 | ? | - | - | -
Cc1ccc(NC(=O)NNC(=O)C2CC(c3cccnc3)=NO2)cc1 (centres undefined) | - | -62 | - | - | - | -
CCOc1cccc2c1Oc1nc(-c3cccc(OC(C)C)c3)[nH]c(=O)c1C2 | . | . | - | . | . | .
CS(=O)(=O)N1CCN(C(C(=O)O)c2c[nH]c3ccc(NC(=O)CCC(=O)O)cc23)CC1 (centres undefined) | . | . | - | . | . | .
O=C(O)CCNC(=O)C(F)(F)C(F)(F)C(F)(F)C(F)(F)C(F)(F)C(F)(F)F | . | . | - | . | . | .
CC(C)c1ccc(Nc2c(-c3ccccc3O)nc3cnccn23)cc1 | - | . | - | 38 | . | -
C[C@H](CO)N1C[C@H](C)[C@@H](CN(C)C(=O)Nc2ccc(C(F)(F)F)cc2)Oc2c(NC(=O)Nc3ccc4c(c3)OCO4)cccc2C1=O | - | - | - | - | - | -
Cn1c(SCc2cc(=O)n3[nH]cc(C#N)c3n2)nnc1-c1ccc(Cl)cc1 | . | . | - | . | . | .
Cc1cccc(NC(=O)Cn2cnc3sc(C)c(S(=O)(=O)N4CCC(C)CC4)c3c2=O)n1 | - | - | - | 35 | - | -
CCOC(=O)C1=C(C)N(c2ccc(OC)cc2)C(=O)/C1=C\c1cccs1 | - | - | - | 71.5 | - | -
COC(=O)c1ccc(C)c(NC(=O)c2csc(COc3ccc(C)cc3)n2)c1 | . | . | - | . | . | .
Cc1nnc(Sc2cc(NCCCO)c([N+](=O)[O-])c3nonc23)s1 | ? | -96.8 | - | - | - | ?
CC(=O)Nc1ccc(SCC(=O)N(CCC#N)c2cc(C)cc(C)c2)cc1 | - | - | - | - | -110% | -
CC(NC(=O)c1n[nH]c(=O)c2ccccc12)c1cccc2ccccc12 (centres undefined) | . | . | - | . | . | .
O=C(c1ccc([N+](=O)[O-])cc1)N1CCc2ccccc21 | - | -55 | - | - | - | -
O=C(Nc1nc2ccccc2[nH]1)C1CC(=O)N(c2ccc3c(c2)OCCO3)C1 (centres undefined) | - | - | - | - | -111.8% | -
CC(C)CNC(=O)c1cc(-c2cccs2)nc2ccccc12 | . | . | - | . | . | .
COC(=O)c1cc(-c2ccc(OC)cc2OC)nc2ccccc12 | . | . | - | . | . | .
Cc1ccc(NC(=O)CNCCCN2CCOCC2)cc1S(=O)(=O)N1CCCCC1 | - | - | -33.0 | - | - | -
Cc1cc(C)n(C(=O)CNc2cccc(Cl)c2C)n1 | - | - | - | - | - | -
CCCCn1nc(C(=O)NCC(c2ccco2)N2CCCCC2)c2ccccc2c1=O (centres undefined) | . | . | - | . | . | .
CCOc1ccccc1Oc1c(C)oc2cc(OCC(=O)O)ccc2c1=O | . | . | - | . | . | .
O=C(c1cn(-c2ccccc2)nc1-c1cccnc1)N1CCN(c2ccc(O)cc2)CC1 | . | . | - | . | . | .
OC(CNCC(O)COc1ccccc1)COc1ccccc1 (centres undefined) | . | . | - | . | . | .
CCCCCNc1nc(NCCCO)c(C#N)c2c1CN(C)CC2 | - | - | - | - | - | -
CCOC(=O)c1nnc(-c2ccc(C)cc2)nc1Sc1ccccc1Cl | - | -85 | - | - | - | -
Cn1c(=O)cc(SCC(=O)NCCN2CCN(c3ccccc3F)CC2)c2cc(Cl)ccc21 | - | -63 | - | - | - | -
Cc1nc(SCC(=O)O)n[nH]1 | - | - | - | - | - | -

Source: PubChem (National Center for Advancing Translational Sciences (NCATS))
